IL1B secr inh: qHTS for Inhibitors of Inflammasome Signaling: IL-1-beta AlphaLISA Primary Screen | THP-1 LPS/ATP IL-1B secretion, AlphaLISA, 16 h; active compounds read low | activity change, % at 57.5 µM | actives 4.7% (n = 360,000); in the data active means activity change below about -50%; inconclusive means mostly about -30% to -49%; further: on the % scale 0 is the no-effect control and ±100 the full control effect
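Secreted IL-1B measured by AlphaLISA bead assay after 16 h compound exposure of THP-1 cells; compounds (final up to 57.5 uM) added 1 h before LPS (250 ng/mL) and ATP (1.25 mM) stimulation; lower signal means less secretion.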
TGFb SMAD3 inh: qHTS for Inhibitors of TGF-b; HepG2 CAGA-GFP TGF-b/SMAD3 reporter, GFP fluorescence, 18 h; TGF-beta stimulated, 500 pg/mL final; Potency, µM (titrated, usually from 46.1 µM), without a hit: at the top dose activity, negative = inhibition, usual class: inhibitors; actives 1.2% (n = 410,000); AID 588855, 2011; further: potency means the concentration at half of the fitted maximal effect; on the % scale 0 is the no-effect control and ±100 the full control effect; nearly all actives have a fitted effect of over 65% in size
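HEPG2 CAGA-GFP cells (1000/well, DMEM with 1% FBS) were pre-incubated 2 h at 37 degrees C, given compound by pin tool, then stimulated with TGF-beta at 500 pg/mL final for 18 h before per-cell GFP fluorescence imaging.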
TDP1 block: qHTS Assay for Inhibitors of Tyrosyl-DNA Phosphodiesterase (TDP1). recombinant TDP1, AlphaScreen DNA substrate cleavage. Potency, µM (titrated, usually from 130 µM), inactives show at the top dose activity change, negative = inhibition, hits mostly inhibitors. actives 0.28% (n = 350,000). AID 485290, 2010; further: potency means the concentration at half of the fitted maximal effect; on the % scale 0 is the no-effect control and ±100 the full control effect; nearly all actives have a fitted effect of over 40% in size
Target sequence (Q9NUW8 whole entry, looked up): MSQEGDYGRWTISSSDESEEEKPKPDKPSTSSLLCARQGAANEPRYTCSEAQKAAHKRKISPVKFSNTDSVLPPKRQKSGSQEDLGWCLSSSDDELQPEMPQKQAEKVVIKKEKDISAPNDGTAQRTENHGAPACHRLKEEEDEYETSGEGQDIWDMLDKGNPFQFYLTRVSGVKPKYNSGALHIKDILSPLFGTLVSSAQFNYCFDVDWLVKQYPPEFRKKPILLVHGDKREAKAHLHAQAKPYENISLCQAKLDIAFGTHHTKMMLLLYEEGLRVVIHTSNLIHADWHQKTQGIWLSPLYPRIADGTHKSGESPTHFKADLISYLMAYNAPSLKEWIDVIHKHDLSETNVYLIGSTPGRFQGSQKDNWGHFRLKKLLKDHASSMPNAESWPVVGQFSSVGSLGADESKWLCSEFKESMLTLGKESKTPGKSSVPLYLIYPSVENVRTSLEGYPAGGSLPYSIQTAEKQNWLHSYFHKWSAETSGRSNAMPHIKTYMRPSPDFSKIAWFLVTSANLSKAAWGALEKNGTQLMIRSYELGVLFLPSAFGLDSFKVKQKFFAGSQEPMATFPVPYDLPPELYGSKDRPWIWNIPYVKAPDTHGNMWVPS
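Recombinant human Tdp1 (E. coli-expressed, 1 nM final) preincubated with compounds 15 min at room temperature, then 5'-biotin/3'-phosphotyrosine-FITC DNA substrate (15 nM final) added for 5 min. AlphaScreen beads (10 ug/ml final) added 10 min; cleavage lowers signal.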
HepG2 tox: qHTS for Inhibitors of TGF-b: Cytotox Counterscreen; HepG2 CAGA-GFP viability, ATP luminescence, 18 h; Potency, µM (top dose mostly 46.1 µM), without a hit: at the highest dose activity change, negative = cytotoxicity, actives largely listed as cytotoxic; actives 0.76% (n = 410,000); AID 588856, 2011; further: potency means the concentration at half of the fitted maximal effect
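CellTiter-Glo luminescence gave cytotoxicity after 18 hours at 37 degrees C. The cells were HepG2 CAGA-GFP in 1% FBS DMEM, stimulated with 500 pg/mL TGF-beta after compound addition. %Activity was normalised to no-cell wells (complete cell-killing) and DMSO (no toxicity), and curves were fitted and classified.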
TDP1 cell CPT: qHTS for Inhibitors of human tyrosyl-DNA phosphodiesterase 1 (TDP1): qHTS in cells in presence of CPT. chicken DT40 Tdp1-/-;hTDP1 cells + 20 nM CPT, ATP luminescence, 48 h. Potency, µM (series often up to 46.2 µM), inactives show top-dose activity change, negative = growth inhibition, most hits filed as inhibitors. actives 12% (n = 420,000); further: potency means the concentration at half of the fitted maximal effect; on the % scale 0 is the no-effect control and ±100 the full control effect; nearly all actives have a fitted effect of over 55% in size
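Chicken DT40 Tdp1-/- cells complemented with human TDP1, 400 cells/well, exposed to compounds plus 20 nM camptothecin for at least 48 h at 37 C; viability read as ATP content by CellTiter-Glo luminescence.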
TDP1 cell noCPT: qHTS for Inhibitors of human tyrosyl-DNA phosphodiesterase 1 (TDP1): qHTS in cells in absence of CPT; Potency, µM (top dose mostly 46.2 µM), for the others: at the highest dose activity change, negative = growth inhibition, hits mostly inhibitors; actives 15% (n = 420,000); AID 686978, 2013; DT40 Tdp1-/- hTDP1 cells, no CPT, ATP luminescence, 48 h; further: potency means the concentration at half of the fitted maximal effect; on the % scale 0 is the no-effect control and ±100 the full control effect; nearly all actives have a fitted effect of over 55% in size
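A cellular qHTS used chicken DT40 cells lacking endogenous Tdp1 but carrying stably transfected human TDP1. Compounds were applied without camptothecin, and cell growth kinetics were judged by ATP-dependent luminescence after ≥48 hr.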
Active calls of the source: *; ? = inconclusive; . = no result shown; [ ] = remark or other dose. A selection: hits, their analogues and other compounds. The true share with any hit is near 19%. Unless noted, the call rests on the fitted dose curve; in most records, active means well fitted curve in the direction sought with a large enough effect; inconclusive means small, poorly fitted or top-dose-only effect, or another doubt; inactive means no such curve, though single readings can be large; an effect the other way counts as inactive or inconclusive.

SMILES	IL1B secr inh	TGFb SMAD3 inh	TDP1 block	HepG2 tox	TDP1 cell CPT	TDP1 cell noCPT
COc1ccc(-n2nnnc2C2CCN(S(=O)(=O)c3ccc(F)cc3Cl)CC2)cc1	.	-8%	2%	-19%	?	16µM*
O=C1CCCCC1C(Nc1ccc(Br)cc1)c1ccccc1 (centres undefined)	-72*	-4%	7%	-13%	2%	1%
CCN(CCCNC(=O)C1CCN(S(=O)(=O)N2CCOCC2)CC1)c1cccc(C)c1	-13	9%	0%	1%	?	16µM*
CCC(C)[C@@H](N)C(=O)N/N=C/c1ccc2ncccc2c1 (some centres undefined)	13	-29%	0%	-16%	4%	13µM*
Cc1ccc(-c2csc(NC(=O)CSc3nc(C)cs3)n2)cc1	-15	-9%	2%	-12%	?	16µM*
O=C(NCCCN1CCN(c2cccc(Cl)c2)CC1)C1CCC(=O)N1Cc1ccccc1Cl (centres undefined)	-55*	?	5%	-41%	16µM*	?
CC(=O)c1ccc(Nc2nc(C(N)Cc3ccc(N)cc3)cs2)cc1 (centres undefined)	-12	3%	.	-26%	?	?
CCc1nc2ccc(C(=O)N3CCN(CC)CC3)cc2nc1CC	-6	-1%	.	-2%	-12%	14%
CCOC(=O)c1ccc(N2C(=O)c3n[nH]c(-c4ccco4)c3C2c2cccc(F)c2)cc1 (centres undefined)	.	?	5%	16µM*	18µM*	21µM*
COc1ccc(N(CC(=O)NN=C2CCN(C)CC2)S(=O)(=O)c2ccccc2)c(OC)c1	23	9%	4%	16%	1%	-3%
COc1ccc(C(=O)Nc2ccccc2C(=O)OCc2cc(=O)n3nc(C4CC4)sc3n2)cc1	.	19%	4%	2%	8%	-3%
Cc1ccc(NC(=O)N2CCCC2C(=O)Nc2nnc(C(C)C)s2)cc1 (centres undefined)	1	19%	4%	-5%	12%	0%
COc1ccc(NC(=O)CN2CCN(c3ccc(Cl)cc3)CC2)c(OC)c1	-1	-4%	4%	1%	?	?
Cc1ccc2[nH]c3c(c2c1)CCCC3=O	0	-1%	6%	-17%	-5%	5%
COc1cccc(Cn2c(CNC(=O)CCc3ccccc3)nc3cccnc32)c1	.	-19%	8%	-20%	?	?
O=C(Nc1cccc(-c2nc3ncccc3o2)c1)c1ccc(-c2cccc(Cl)c2Cl)o1	.	-16%	.	-4%	5.8µM*	6.5µM*
Cc1ccc(C(=O)C=CNNC(=O)c2ccccc2)cc1	6	?	.	-50%	?	?
COC(=O)C1=C(C(=O)OC)[C@@H]2N(C)c3ccc(OC)cc3[C@@]23C[C@@H](C(=O)OC)N(C(C)=O)C3=N1	.	.	15%[12.3 µM]	.	.	.
COc1cc(OC)cc(-n2c(=O)[nH]c3cc(C(=O)NCCc4ccc(C)cc4)ccc3c2=O)c1	.	1%	6%	5%	-16%	-4%
CCOC(=O)c1c(NC(=O)c2cc3nc(-c4ccccc4)cc(C(F)(F)F)n3n2)sc2c1CCC(C)C2 (centres undefined)	.	58%	-2%	17%	23µM*	18µM*
CCOC(=O)c1ccc(N2C(=O)c3n[nH]c(-c4ccco4)c3C2c2ccc(F)cc2)cc1 (centres undefined)	.	?	5%	22µM*	23µM*	23µM*
CCn1c2ccccc2c2cc(CN3CCN(C(=O)c4ccco4)CC3)ccc21	-3	-8%	12%	-34%	?	23µM*
CCN(CC)S(=O)(=O)c1ccc(N2CCCC2)c(NS(=O)(=O)c2ccc(OC)cc2)c1	10	?	6%	-12%	?	16µM*
